Source: PubChem BioAssay
In the library only some 21% were active in any assay of this set; here they are far more common.
Pf growth 96h: P. falciparum growth inhibition at 96 hour, primary screen for plastid delayed-death inhibitors | P. falciparum luciferase reporter growth, 96 h | Potency, µM (titrated, usually from 28.7 µM), actives largely listed as inhibitors | actives 6.9% (n = 320,000) | AID 504834
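Two parasite generations (96 h, 37 C, 5% CO2) of compound exposure in infected erythrocytes (0.05% parasitemia, 2% hematocrit). Luciferase-reporter P. falciparum; decreased luminescence indicates inhibited growth, aimed at apicoplast-acting delayed death.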
Pf growth 48h: inhibits P. falciparum growth in the first generation, 48 h; P. falciparum luciferase growth in erythrocytes, 48 h; AID 504832; Potency, µM (top dose mostly 28.7 µM), most hits filed as inhibitors; actives 5.9% (n = 310,000)
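In quantitative HTS format, infected erythrocytes bearing luciferase-reporter parasites were treated for a single generation at 37 C. Luminescence after adding detection reagent served as the growth measure.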
NS1 function inh: inhibitors of influenza NS1 protein function. actives 0.4% (n = 270,000). Potency, µM (highest dose often 46.1 µM). AID 2326; calls by dose curve; also: actives are rising curves; nearly all actives have a fitted effect of over 50% in size
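A cell-based growth assay was used: compounds that relieve NS1-induced slow growth of budding yeast raise OD600. Assay medium was yeast nitrogen base with ammonium sulphate and -URA supplement, pH 6.0, with 2% galactose.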
CHX counter: counter-screen for Shiga toxin inhibitors: cycloheximide protein synthesis inhibition | max response, % | cell reporter, cycloheximide protein synthesis inhibition counterscreen | actives 12% (n = 300,000) | AID 2314; in the data active = max response mostly above about 13%, no sharp cut-off; inactive = mostly below about 14%; also: read at 38.3 µM for the half of the compounds with a filed dose
Shiga toxin inh: blocks Shiga toxin action in Vero cells | inhibition, % at 38.7 µM | actives 9.2% (n = 290,000) | AID 2315 | Vero cells, Shiga toxin protein synthesis inhibition reporter; in the data active = inhibition mostly above about 28%, no sharp cut-off; inactive = mostly below about 43%
Large screens that a line does not name were inactive. Unless noted, calls follow the shape of the dose curve; as a rule, active = well fitted inhibition curve with a large enough effect; inconclusive = small, poorly fitted or top-dose-only effect, or another doubt; inactive = no such curve, though single readings can be large or run the other way.

NC(N)=N/N=C/c1cccc([N+](=O)[O-])c1O	Pf growth 48h inconclusive
N=C(N)c1ccc(/C=C\c2ccc(C(=N)N)cc2)cc1	none (no result: Pf growth 96h, Pf growth 48h, CHX counter, Shiga toxin inh)
CC1(C)SC[C@H](C(=O)Nc2cccc(Cl)c2)N1C=O	none
N#CCc1ccc(C(=O)c2ccccc2F)s1	Pf growth 96h inconclusive, CHX counter 17
CCOC(=O)c1ccc(N=c2scc(C)n2CC)cc1	CHX counter 39.7, Shiga toxin inh 80.1 (no result: NS1 function inh)
COc1ccc(NC(=O)N2CCc3ccccc3C2)cc1	Pf growth 96h inconclusive, CHX counter 63, Shiga toxin inh 78
Cc1cc(-c2ccc(C)c(S(=O)(=O)NCCCN3CCN(c4ccccc4)CC3)c2)on1	Pf growth 96h inconclusive, Pf growth 48h inconclusive
O=C(NCc1ccc(OC(F)(F)F)cc1)C1CC(c2cccc(F)c2)=NO1 (configuration not stated)	none
O=C1NC[C@@H](Cc2cccc3ccccc23)N(CC2CCCCC2)C1=O	Pf growth 96h inconclusive, Pf growth 48h inconclusive
Cc1nn(-c2ccc(Cl)cc2)c2sc(C(=O)N3CCN(C(=O)c4ccco4)CC3)cc12	Pf growth 96h 10.4µM
COc1ccc(Cc2nc3ccc(C(=O)N4CCCCC4CCO)cc3o2)cc1 (configuration not stated)	Pf growth 96h 7.38µM
Cc1cccc(CCN2C(N(C)C)=NC[C@@H]2CC(C)C)c1	Pf growth 96h inconclusive, Pf growth 48h 13µM (no result: NS1 function inh, CHX counter, Shiga toxin inh)
O=C(CSc1ccc(Cl)cc1)NCc1ccco1	Pf growth 96h inconclusive, CHX counter 32
COC(=O)CCC(=O)OC1(C)C(=O)C=C2C=C(C3CC3)N(CC3CC3)C=C2C1=O (configuration not stated)	Pf growth 96h 4.15µM, Pf growth 48h 10.4µM
Cc1cc(C(=O)N2CCc3ccccc3C2)on1	Pf growth 96h inconclusive
CC(C)(C)c1cc(CCC(=O)NCCc2ccccn2)cc(C(C)(C)C)c1O	Pf growth 96h 11.7µM, Pf growth 48h inconclusive
COc1cccc(C(=O)NNC(=O)c2cccnc2)c1	none
Cc1ccc(/C=N/NC(=O)Cc2cccn2C)cc1	CHX counter 25.9, Shiga toxin inh 45.5
CC(=O)c1c(N2CCN(C)CC2)nc(=S)n(-c2cc(C)ccc2C)c1C	none (no result: NS1 function inh)
COc1cccc(-c2cc(C(=O)Nc3cccnc3)no2)c1	CHX counter 31, Shiga toxin inh 80 (no result: Pf growth 96h)
O=S(=O)(c1ccc2c(c1)OCCO2)N1CCC(c2nc3ccc(Cl)cc3[nH]2)CC1	Pf growth 96h inconclusive, Pf growth 48h 12µM
C/C(N)=C(/C#N)C(=O)COC(=O)c1ccccc1O	CHX counter 24, Shiga toxin inh active
Cc1cccc(NC(=O)c2sc3nc(-c4ccccc4)cn3c2C)n1	Pf growth 96h inconclusive, Pf growth 48h inconclusive, CHX counter 36, Shiga toxin inh 66
O=[N+]([O-])c1cc(/C=N\Nc2ccccn2)ccc1Cl	Pf growth 96h 7.4µM
COc1cccc(CC2(CO)CCN(Cc3ccc4cccc(F)c4n3)CC2)c1	none
COc1ccc(C(=O)COC(=O)c2nn(C)cc2Cl)cc1	CHX counter 15, Shiga toxin inh 69
Nc1ccccc1NC1=CC(=O)CC(c2ccccc2)C1 (configuration not stated)	Pf growth 96h inconclusive, CHX counter 22 (no result: NS1 function inh)
O=C(NCCOc1ccccc1Cl)c1ncn[nH]1	none
Cc1cc(Cl)ccc1N=c1ssnc1Cl	none (no result: Pf growth 48h)
COc1ccc(OC)c(NC(=O)CCNC(=O)c2ccco2)c1	none
CCOC(=O)c1cccnc1SCC(=O)NCc1ccccc1	none (no result: Pf growth 48h)
COc1cc(C(=O)Nc2cccc(-c3nnc(-c4ccco4)o3)c2)ccc1OC(C)=O	Pf growth 48h inconclusive, CHX counter 31, Shiga toxin inh 66
CCOc1ccccc1NC(=O)CSc1nnc(CNC(=O)COc2ccc(Cl)cc2)o1	Pf growth 96h 10.4µM
CCn1c(COC(=O)CNC(=O)c2ccccc2F)nc2cc(S(=O)(=O)N(C)C)ccc21	none (no result: NS1 function inh, CHX counter, Shiga toxin inh)
C/C(=C\C(=O)c1ccc(Br)cc1)NNC(=O)c1ccc(O)cc1	CHX counter 27, Shiga toxin inh 50
O=S(=O)(Nc1cccc2cccnc12)c1ccccc1O	none (no result: Pf growth 96h, Pf growth 48h, NS1 function inh)
Cn1cc(CN2CCCC(CO)(Cc3ccccc3)C2)cn1 (configuration not stated)	none
CCOc1ccc(N2CC(C(=O)N3CCCCCC3)CC2=O)cc1 (configuration not stated)	none
CSCCC(C(=O)NCc1cccs1)N1C(=O)c2ccccc2C1=O (configuration not stated)	none (no result: Pf growth 48h)
O=C(Nc1ccc(C(=O)N2CCN(c3ccc(F)cc3)CC2)cc1)C1=CSCCO1	Pf growth 96h inconclusive, Pf growth 48h inconclusive
Cc1c(/C(O)=C2\C(=O)C(=O)N(CCN(C)C)C2c2ccccc2)cnn1-c1ccccc1 (configuration not stated)	CHX counter 50, Shiga toxin inh 111
CN1C(=O)/C(=C/c2ccc(OCc3ccc(F)cc3)cc2)NC1=S	none
CC(C)c1ccc(NC2CCCN(C(=O)c3cccc4nccnc34)C2)cc1 (configuration not stated)	Pf growth 96h 4.7µM
O=C(N/N=C/c1ccc(Cl)cc1Cl)c1ccc2nc[nH]c2c1	Pf growth 96h inconclusive, Pf growth 48h inconclusive, CHX counter 23.5, Shiga toxin inh 53.1
Cc1ccc(-c2cn(-c3ccccc3)c(=S)[nH]2)cc1C	Pf growth 96h inconclusive, CHX counter 64, Shiga toxin inh 113 (no result: Pf growth 48h)
CC(C)CN1CCC(=O)N(CCSc2ccccc2)CC1	CHX counter 39, Shiga toxin inh 37
N#Cc1ccccc1OCC(=O)OCC(=O)NC1CC1	none (no result: NS1 function inh, CHX counter, Shiga toxin inh)
Cc1ccc(S(=O)(=O)N2CCCCC2C)cc1[N+](=O)[O-] (configuration not stated)	none
CCC(=O)c1ccc(OCC(=O)OCC(=O)c2cc(C)n(CC3CCCO3)c2C)cc1 (configuration not stated)	none (no result: NS1 function inh, CHX counter, Shiga toxin inh)
O=C1c2ccccc2C(=O)N1Cc1nc(-c2ccccc2)no1	none
CC(C)OC(=O)NCCOC(=O)Nc1cccc(Cl)c1	none (no result: Pf growth 96h)
CCc1ccc(NC(=O)NCc2ccccn2)cc1	NS1 function inh inconclusive, CHX counter 43.5, Shiga toxin inh 46.4
CCCCn1c(C(C)NC(=O)CC)nc2ccccc21 (configuration not stated)	none
COC(=O)c1nnn(-c2nc(N(C)C)nc(N(C)C)n2)c1C	none (no result: NS1 function inh)
c1ccc(Cn2ncc3c(NCc4ccco4)ncnc32)cc1	Pf growth 48h inconclusive
O=C(CC(=O)c1ccccc1)Nc1ccccc1C(F)(F)F	Pf growth 96h 12µM, CHX counter 32
COc1ccc(-c2cc(C(=O)N/N=C/c3ccc(OC)c(COCC(F)(F)C(F)F)c3)c3ccccc3n2)c(OC)c1	Pf growth 96h 6.6µM, Pf growth 48h 1.5µM, NS1 function inh inconclusive
O=C(Cc1ccccc1)Nc1scc(-c2ccccc2)c1C(=O)N1CCOCC1	Pf growth 96h inconclusive (no result: Pf growth 48h)
